Shown are actives, neighbours in structure and some others; about 3.5% of the full set was active somewhere.
MITF primary = human MITF inhibition, primary screen | O75030 | AlphaScreen MITF homodimerization, bead proximity signal | inhibition, % at 2.6 µM | actives 0.91% (n = 650,000); in the data active means inhibition above about 50%;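 further: 0% = vehicle wells with protein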
FBW7 act = human FBW7 E3 ligase activation, primary screen. AlphaScreen FBW7–phospho-cyclin E peptide binding, activator screen. AID 1259310. normalized activity (activation), % at 26.1 µM. Q969H0. actives 0.13% (n = 650,000); in the data active means normalized activity above about 1.9%;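 further: purified mutant Fbw7 with reduced substrate affinity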
GPR151 activ = activators of human GPR151; Q8TDV0; PathHunter beta-arrestin GPR151 cells, luminescence; activation, % at 11.2 µM; actives 1% (n = 650,000); AID 1508602; in the data active means activation above about 4.9%;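 further: 0% = median of compound wells and 100% = cells with positive control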
TEAD-YAP inh = TEAD-YAP interaction inhibition; HEK-TIYL cells, TEAD-Gal4/YAP UAS-luciferase luminescence; inhibition, % at 9.12 µM; actives 1.4% (n = 640,000); in the data active means inhibition above about 32%;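 further: 0% = median of test compound wells and 100% = reference inhibitor wells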
GPR151 conf act = confirmation of human GPR151 activators. shares compounds with GPR151 activ. GPR151 PathHunter beta-arrestin cells, luminescence, 90 min; % of EA-reagent control over plate median. activation, % at 11.2 µM. 6,700 tested, under 10 active;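 active means mean percent activation across replicates above the confirmation screen cutoff of 4.91%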
GPR119 counter = counter-screen for GPR151 activators: effect on human GPR119; shares compounds with GPR151 activ; GPR119 PathHunter beta-arrestin cells, luminescence, 90 min; 0 = compound-well median, 100 = enzyme-acceptor control; activation, % at 11.2 µM; actives 0.3% (n = 6,700);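 active means mean percent activation in the counterscreen above 29.09%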;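 further: counterscreen on off-target GPR119 to flag nonselective hits from the GPR151 activator screen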
Target sequence (Q8TDV5 whole entry, looked up): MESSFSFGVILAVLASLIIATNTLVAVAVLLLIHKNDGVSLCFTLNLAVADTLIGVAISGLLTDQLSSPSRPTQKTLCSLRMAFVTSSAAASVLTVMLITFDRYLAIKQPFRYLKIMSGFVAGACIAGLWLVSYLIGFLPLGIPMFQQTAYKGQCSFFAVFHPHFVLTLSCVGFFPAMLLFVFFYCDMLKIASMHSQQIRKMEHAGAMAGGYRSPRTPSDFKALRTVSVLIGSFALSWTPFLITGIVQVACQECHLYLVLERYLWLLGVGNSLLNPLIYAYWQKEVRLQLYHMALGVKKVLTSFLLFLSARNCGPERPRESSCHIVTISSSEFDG
* = called active by the depositor.

How did CNC(=O)C(=O)NCCN1CCN(Cc2ccc(Br)cc2)CC1 do in these assays?
MITF primary: -6.0; FBW7 act: -0.3; GPR151 activ: 7.8*; TEAD-YAP inh: 8.0; GPR151 conf act: -0.8; GPR119 counter: -5.4

Results for COc1cc(NC(=O)c2ccc3nc(-c4cccc(C(C)=O)c4)sc3c2)cc(OC)c1OC ?
MITF primary: 7.1; FBW7 act: 0.1; GPR151 activ: 13.2*; TEAD-YAP inh: -27.1; GPR151 conf act: 0.6; GPR119 counter: 2.0

How did CCOC(=O)N1CCC(N(CCOC)C(=S)Nc2cccc(OC)c2)CC1 do in these assays?
MITF primary: -1.2; FBW7 act: -0.2; GPR151 activ: 8.6*; TEAD-YAP inh: -14.0; GPR151 conf act: -1.2; GPR119 counter: -10.8

What do the screens show for `COc1ccccc1OC1OC2COC(c3ccco3)OC2C(O)C1NC(C)=O` (stereo not drawn)?
MITF primary: -2.3; FBW7 act: 0.1; GPR151 activ: 15.1*; TEAD-YAP inh: -2.3; GPR151 conf act: 0.7; GPR119 counter: 5.2

Results for CCN1CCN(C(CC(C)C)c2nnnn2Cc2ccc3c(c2)OCO3)CC1 (stereo not drawn) ?
MITF primary: 2.6; FBW7 act: 0.1; GPR151 activ: 5.3*; TEAD-YAP inh: -3.1; GPR151 conf act: 0.7; GPR119 counter: 5.7

How did CC1CCCN(C(=O)C(=O)N2CCCC(C)C2)C1 (stereo not drawn) do in these assays?
MITF primary: -19.4; FBW7 act: 0.0; GPR151 activ: 3.8; TEAD-YAP inh: -8.2

What do the screens show for `Nc1ccc(-c2nc3cc([N+](=O)[O-])ccc3o2)cc1`?
MITF primary: 2.7; FBW7 act: -0.2; GPR151 activ: -1.7; TEAD-YAP inh: -39.1

How did CC(=O)c1ccc(NC(=O)NNC(=O)c2ccccn2)cc1 do in these assays?
MITF primary: 23.3; FBW7 act: -0.8; GPR151 activ: 0.3; TEAD-YAP inh: -44.2

How did CCOc1cc(/C=C2\C(=O)ON=C2C)cc(Br)c1OCC do in these assays?
MITF primary: 24.3; FBW7 act: 0.0; GPR151 activ: 0.5; TEAD-YAP inh: 5.2

Results for CN(C(=O)/C=C/c1ccc(Br)o1)c1ccccc1 ?
MITF primary: 1.9; FBW7 act: 0.1; GPR151 activ: 0.9; TEAD-YAP inh: -7.1

How did CSc1ccc(-c2ccc3c(c2)CC(CNC(=O)c2ccncc2)O3)cc1 (stereo not drawn) do in these assays?
MITF primary: -4.3; FBW7 act: -0.1; GPR151 activ: 0.5; TEAD-YAP inh: 11.4

What do the screens show for `COc1ccccc1C(=O)Oc1coc(CSc2nc(C)cs2)cc1=O`?
MITF primary: -12.5; FBW7 act: -0.1; GPR151 activ: 7.5*; TEAD-YAP inh: 10.0; GPR151 conf act: -1.2; GPR119 counter: -5.1

What do the screens show for `O=C(C1CCC1)N1CCc2cc(S(=O)(=O)N3CCCc4ccccc43)ccc21`?
MITF primary: 0.7; FBW7 act: 0.1; GPR151 activ: 6.5*; TEAD-YAP inh: -11.5; GPR151 conf act: 1.2; GPR119 counter: 0.4

Results for Cc1cc(C)c2[nH]c(=O)c(CN(CCCO)C(=O)c3ccco3)cc2c1 ?
MITF primary: 4.5; FBW7 act: 0.0; GPR151 activ: 0.1; TEAD-YAP inh: -5.7

What do the screens show for `O=C(N/C(=C/c1ccc(Cl)cc1)C(=O)N1CCOCC1)c1ccccc1Br`?
MITF primary: 10.4; FBW7 act: -0.1; GPR151 activ: 6.3*; TEAD-YAP inh: 11.6; GPR151 conf act: -1.2; GPR119 counter: -12.6

What do the screens show for `CC1=C(C#N)C(=O)N(C)C(=O)/C1=C/c1ccc(-c2cccc(Cl)c2C)o1`?
MITF primary: -12.3; FBW7 act: -0.6; GPR151 activ: 5.0*; TEAD-YAP inh: -1.4; GPR151 conf act: -0.5; GPR119 counter: -6.0

What do the screens show for `O=C(Cc1cccs1)N/N=C\c1ccc(O)c(O)c1`?
MITF primary: -6.8; FBW7 act: -0.1; GPR151 activ: 5.3*; TEAD-YAP inh: -14.4; GPR151 conf act: -0.3; GPR119 counter: 1.0

Results for CCOC(=O)c1[nH]c(C)c(/C(C)=N\Nc2ccc([N+](=O)[O-])cc2[N+](=O)[O-])c1C ?
MITF primary: -1.2; FBW7 act: -0.1; GPR151 activ: -0.2; TEAD-YAP inh: -3.9

Results for CC1(c2ccc3c(c2)OCCO3)NC(=O)N(Cc2cc(=O)oc3cc4c(cc23)CCC4)C1=O (stereo not drawn) ?
MITF primary: 4.2; FBW7 act: -0.1; GPR151 activ: 6.7*; TEAD-YAP inh: 0.0; GPR151 conf act: -0.4; GPR119 counter: 0.3

What do the screens show for `O=C(NCc1cccs1)C(c1ccccc1)N1Cc2ccccc2C1=O` (stereo not drawn)?
MITF primary: 2.8; FBW7 act: -0.1; GPR151 activ: 1.4; TEAD-YAP inh: 3.7

Results for COc1ccc(Cl)cc1NC(=O)N1CCCCCC1 ?
MITF primary: 12.5; FBW7 act: 0.1; GPR151 activ: 0.0; TEAD-YAP inh: 7.0

How did Cc1ccc(CS(=O)Cc2ccc(C(=O)N3CCN(c4ccccc4)CC3)o2)cc1 (stereo not drawn) do in these assays?
MITF primary: 10.8; FBW7 act: 0.7; GPR151 activ: -0.8; TEAD-YAP inh: 16.7

What do the screens show for `O=C1CCCCC1Oc1cc(O)c2c(=O)cc(-c3ccccc3)oc2c1` (stereo not drawn)?
MITF primary: 4.9; FBW7 act: 0.0; GPR151 activ: 7.0*; TEAD-YAP inh: -7.0; GPR151 conf act: 1.5; GPR119 counter: 21.6

What do the screens show for `CCOC(=O)c1cc2occc2n1CC(=O)N1CCCC1`?
MITF primary: -3.7; FBW7 act: 0.3; GPR151 activ: 7.4*; TEAD-YAP inh: -3.5; GPR151 conf act: 0.7; GPR119 counter: 0.7

How did O=C(OCc1ccc(Br)cc1)c1ccc(N2CCCC2=O)cc1 do in these assays?
MITF primary: 3.0; FBW7 act: 0.0; GPR151 activ: 7.3*; TEAD-YAP inh: 4.2; GPR151 conf act: 1.4; GPR119 counter: 14.0

Results for Cn1c2c(c(=O)n(C)c1=O)C(c1cccc(F)c1)C1=C(CC(C)(C)CC1=O)N2 (stereo not drawn) ?
MITF primary: 5.0; FBW7 act: -0.1; GPR151 activ: 18.4*; TEAD-YAP inh: -5.3; GPR151 conf act: 1.1; GPR119 counter: 9.2

Results for COc1ccc(-c2cc(C(=O)N/N=C(\C)c3ccc(Cl)cc3)[nH]n2)cc1 ?
MITF primary: 0.0; FBW7 act: 0.1; GPR151 activ: 0.4; TEAD-YAP inh: 19.9

What do the screens show for `Cc1noc(C)c1-c1nc(NCCOc2ccccc2)c2ncn(C3CCCCC3)c2n1`?
MITF primary: -3.1; FBW7 act: -0.2; GPR151 activ: -0.8; TEAD-YAP inh: 2.4

What do the screens show for `CCCCC[C@H](O)/C=C/[C@@H]1[C@@H](C/C=C\CCCCOC)[C@@H](O)C[C@H]1O`?
MITF primary: -4.5; GPR151 activ: -0.8

What do the screens show for `CC(=O)NCCNC(=O)Cc1sc(Nc2ccccc2)nc1-c1ccccc1`?
MITF primary: -1.6; FBW7 act: 0.0; GPR151 activ: -2.3; TEAD-YAP inh: -22.7

High-throughput results from PubChem.
